About 83,000 compounds went through this panel and 20% of them were active in at least one assay; those are over-represented in the sample as a whole.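 For each line, cells grew in 96-well plates with the test compound present at a single concentration for 48 hours.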 Active and inactive are the calls of the source. Rule for the calls: active = growth percent below 10; inactive = the rest.
Experiments:
Assay in all cases: NCI-60 one-dose screen, 48 h (100 = growth as untreated, 0 = no growth, -100 = all killed)
NCI-H23 lung = conditions: 10 µM unless noted
NCI-H226 lung = conditions: 10 µM unless noted
NCI-H322M lung = conditions: 10 µM unless noted
NCI-H460 lung = conditions: 10 µM unless noted
HOP-92 NSCLC = conditions: 10 µM unless noted
NCI-H522 lung = conditions: 10 µM unless noted
A549/ATCC NSCLC = conditions: 10 µM unless noted
786-0 renal = conditions: 10 µM unless noted
COLO 205 colon = conditions: 10 µM unless noted
DU-145 prostate = conditions: 10 µM unless noted
K-562 leukemia = conditions: 10 µM unless noted
MALME-3M melanoma = conditions: 10 µM unless noted
MDA-MB-231 breast = conditions: 10 µM unless noted
RXF 393 renal = conditions: 10 µM unless noted
SF-268 CNS = conditions: 10 µM unless noted
SF-295 CNS = conditions: 10 µM unless noted
SF-539 CNS = conditions: 10 µM unless noted
UACC-257 melanoma = conditions: 10 µM
M14 melanoma = conditions: 10 µM unless noted

SMILES	growth (NCI-H23 lung)	growth (NCI-H226 lung)	growth (NCI-H322M lung)	growth (NCI-H460 lung)	growth (HOP-92 NSCLC)	growth (NCI-H522 lung)	growth (A549/ATCC NSCLC)	growth (786-0 renal)	growth (COLO 205 colon)	growth (DU-145 prostate)	growth (K-562 leukemia)	growth (MALME-3M melanoma)	growth (MDA-MB-231 breast)	growth (RXF 393 renal)	growth (SF-268 CNS)	growth (SF-295 CNS)	growth (SF-539 CNS)	growth (UACC-257 melanoma)	growth (M14 melanoma)
Cc1cc(=O)n2nc(-c3cn(C)c4ccc(Cl)cc34)sc2n1	92.1% (inactive)	67.3% (inactive)	97.2% (inactive)	78.6% (inactive)	80.1% (inactive)	89.2% (inactive)	96.7% (inactive)	102% (inactive)	93.7% (inactive)	90.1% (inactive)	99.2% (inactive)	93% (inactive)	82.3% (inactive)	59.5% (inactive)	87% (inactive)	105% (inactive)	83% (inactive)	97% (inactive)	92% (inactive)
CCNC(=O)Oc1ccc(/C(=C(/C)c2ccc(Cl)cc2)c2ccc(OCCN(C)C)cc2)cc1	87% (inactive)	94.4% (inactive)	90.5% (inactive)	66.6% (inactive)	45.1% (inactive)	88.7% (inactive)	–	64.3% (inactive)	82.8% (inactive)	92.1% (inactive)	11.7% (inactive)	13.4% (inactive)	79.8% (inactive)	55.8% (inactive)	75.6% (inactive)	94.4% (inactive)	66% (inactive)	81% (inactive)	64.2% (inactive)
N#Cc1c(NC(=O)c2ccc(F)c(Cl)c2)sc2c1CCC(=O)C2	-7.87% (active)	18.3% (inactive)	53.6% (inactive)	4.07% (active)	-37.4% (active)	3.24% (active)	19.4% (inactive)	21.3% (inactive)	-50.2% (active)	25.8% (inactive)	9.06% (active)	-78.7% (active)	-55.7% (active)	-60.5% (active)	16.3% (inactive)	-12.2% (active)	-56.2% (active)	2.11% (active)	-17.8% (active)
CCOC(=O)c1c(NCC(=O)Nc2cccc(Cl)c2)sc2c1CCCC2	66.5% (inactive)	69.8% (inactive)	91.4% (inactive)	92.5% (inactive)	96.3% (inactive)	65.9% (inactive)	101% (inactive)	106% (inactive)	101% (inactive)	93.8% (inactive)	66% (inactive)	82.8% (inactive)	86.5% (inactive)	87.3% (inactive)	84.8% (inactive)	80.1% (inactive)	92.5% (inactive)	99.1% (inactive)	83.2% (inactive)
O=C(NCCCNc1cc(-c2cn(-c3ccccc3)nc2-c2cccc(O)c2)ccn1)Nc1cccc(C(F)(F)F)c1	58% (inactive)	62% (inactive)	54.2% (inactive)	28.7% (inactive)	40.2% (inactive)	46.9% (inactive)	49% (inactive)	-4.95% (active)	3.19% (active)	66.9% (inactive)	13.3% (inactive)	17.7% (inactive)	18.6% (inactive)	-14% (active)	38.6% (inactive)	-15.3% (active)	27.5% (inactive)	21.1% (inactive)	–
Oc1ccc(CSc2nnc(-c3ccncc3)n2-c2ccccc2)c2cccnc12	22.4% (inactive)	50.8% (inactive)	34% (inactive)	5.96% (active)	-7.79% (active)	3.95% (active)	25.5% (inactive)	29.1% (inactive)	102% (inactive)	28.2% (inactive)	18.4% (inactive)	31.8% (inactive)	30.7% (inactive)	23.6% (inactive)	23.1% (inactive)	4.58% (active)	21.1% (inactive)	10.7% (inactive)	23.1% (inactive)
COc1cc(/C=C/C(=O)c2ccc(NC(=O)CSc3nnc(-c4ccc5nc(-c6ccccc6)[nH]c5c4)o3)cc2)cc(OC)c1OC	92.7% (inactive)	99.3% (inactive)	96.9% (inactive)	92.5% (inactive)	142% (inactive)	95.3% (inactive)	105% (inactive)	75.4% (inactive)	115% (inactive)	91% (inactive)	58.3% (inactive)	109% (inactive)	93.6% (inactive)	-6.89% (active)	97.7% (inactive)	105% (inactive)	82.5% (inactive)	87.6% (inactive)	–
Cc1cc(O)c2c(c1)C(=O)C(c1c(C)cc3c(c1O)C(=O)C=CC3=O)=CC2=O	89.9% (inactive)	97.7% (inactive)	110% (inactive)	109% (inactive)	108% (inactive)	-36.9% (active)	98.6% (inactive)	37.4% (inactive)	-19.3% (active)	72.8% (inactive)	15.4% (inactive)	-15.2% (active)	62.8% (inactive)	20.2% (inactive)	96.8% (inactive)	107% (inactive)	108% (inactive)	–	93.1% (inactive)
COc1ccc([C@@H]2[C@@H](O)C(=O)N2c2cc(OC)c(OC)c(OC)c2)cc1Cl	28% (inactive)	33.3% (inactive)	44.8% (inactive)	2.22% (active)	-2.92% (active)	-8.73% (active)	22.2% (inactive)	18.9% (inactive)	-81.1% (active)	15.2% (inactive)	–	64.3% (inactive)	26% (inactive)	26% (inactive)	44% (inactive)	9.68% (active)	-12.4% (active)	–	13.4% (inactive)
Cc1cnc2nc(NN)[nH]n12	104% (inactive)	93.4% (inactive)	100% (inactive)	103% (inactive)	100% (inactive)	93.1% (inactive)	99.2% (inactive)	103% (inactive)	101% (inactive)	109% (inactive)	103% (inactive)	102% (inactive)	106% (inactive)	119% (inactive)	99.8% (inactive)	95.2% (inactive)	100% (inactive)	101% (inactive)	101% (inactive)
COc1cc(O)c2c(c1)[C@H]1O[C@@H]1C[C@H](O)[C@H](O)C(=O)/C=C\C[C@H](C)OC2=O	25.7% (inactive)	37.9% (inactive)	85.7% (inactive)	68.1% (inactive)	-8.48% (active)	4.82% (active)	72.3% (inactive)	66% (inactive)	9.13% (active)	55.3% (inactive)	29.9% (inactive)	-24.1% (active)	48.7% (inactive)	8.74% (active)	74.4% (inactive)	81.7% (inactive)	61.7% (inactive)	–	9.43% (active)
NCCN1CCN(c2nc(-c3ccccc3)nc3nc(-c4ccccc4)oc23)CC1	-42.7% (active)	-57.6% (active)	-41.4% (active)	-67.7% (active)	58.9% (inactive)	-13.1% (active)	-63.7% (active)	-83.3% (active)	-44.7% (active)	-79% (active)	6.56% (active)	-68.8% (active)	-74.5% (active)	49.6% (inactive)	-64.7% (active)	-83.6% (active)	-87.6% (active)	93.4% (inactive)	–
COc1ccc([C@H]2[C@H](O)C(=O)N2c2cc(OC)c(OC)c(OC)c2)cc1O	31.2% (inactive)	19.6% (inactive)	51.4% (inactive)	2.08% (active)	-8.12% (active)	-38% (active)	19.8% (inactive)	17.4% (inactive)	-73% (active)	17.4% (inactive)	–	59.7% (inactive)	28.3% (inactive)	21.3% (inactive)	50.1% (inactive)	2.84% (active)	-16.3% (active)	–	7.13% (active)
CNC(=O)c1cc(Oc2ccc3nc(NC(=O)c4cc(C)cc(C)c4)sc3c2)ccn1	97.2% (inactive)	75% (inactive)	103% (inactive)	93.1% (inactive)	9.05% (active)	84.2% (inactive)	89.7% (inactive)	59% (inactive)	85.4% (inactive)	93.5% (inactive)	50% (inactive)	87.7% (inactive)	84.6% (inactive)	69.2% (inactive)	82.4% (inactive)	65% (inactive)	85.6% (inactive)	89.1% (inactive)	53.6% (inactive)
C=C(C)C(=O)O[C@H]1C[C@@]2(C)OC(=CC2=O)[C@H](C)[C@H](O)[C@H]2OC(=O)C(=C)[C@@H]21	58.4% (inactive)	92.2% (inactive)	93.8% (inactive)	93.3% (inactive)	69.7% (inactive)	-67.6% (active)	94.7% (inactive)	64.2% (inactive)	13.6% (inactive)	73.2% (inactive)	20.4% (inactive)	48.3% (inactive)	76.6% (inactive)	22.2% (inactive)	79.8% (inactive)	93.8% (inactive)	74.7% (inactive)	67% (inactive)	71.7% (inactive)

Reference: PubChem BioAssay (NCI)
